High-throughput results (PubChem BioAssay)
This is a sample that favours compounds with a hit; in the whole collection about 2.9% have one here.
PAFAH2 inh – PAFAH2 (human) inhibition | Q99487 | recombinant PAFAH2, FP-rhodamine activity probe, fluorescence polarization | inhibition, % at 3.39 µM | hit rate 0.99% among 340,000 | AID 492956;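 active = inhibition above the mean over all tested compounds plus 3 SD, cut at about 30% in these data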;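 also: inhibitors block probe labeling of enzyme so polarization drops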
pPAFAH FP inh – pPAFAH (human) enzyme inhibition. hit rate 1.5% among 330,000. recombinant pPAFAH, FP-rhodamine probe fluorescence polarization. Q13093. inhibition, % at 3.39 µM. AID 463082;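 active = inhibition above the mean inhibition across the screen plus 3 SD, cut at about 25% in these data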;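 also: inhibitors block binding of the rhodamine activity-based probe so polarization drops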
LYPLA1 counter – LYPLA1 (human) inhibition in PME1 counter-screen; recombinant LYPLA1, FP-Rh probe fluorescence polarization; AID 2174; hit rate 0.16% among 320,000; inhibition, % at 5.9 µM;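 active = inhibition above the mean of all tested compounds plus 3 SD, set per campaign, cut at about 14% in these data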;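 also: inhibitors block serine hydrolase probe labeling of LYPLA1 so polarization falls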
PAFAH1B3 inh – blocks human PAF acetylhydrolase 1B catalytic subunit 3 | hit rate 0.28% among 340,000 | Q15102 | recombinant PAFAH1B3, FP-rhodamine probe, fluorescence polarization | inhibition, % at 3.39 µM;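 active = inhibition above the screen-wide average of all tested compounds plus 3 SD, cut at about 25% in these data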
Target sequence (Q15102 whole entry, looked up): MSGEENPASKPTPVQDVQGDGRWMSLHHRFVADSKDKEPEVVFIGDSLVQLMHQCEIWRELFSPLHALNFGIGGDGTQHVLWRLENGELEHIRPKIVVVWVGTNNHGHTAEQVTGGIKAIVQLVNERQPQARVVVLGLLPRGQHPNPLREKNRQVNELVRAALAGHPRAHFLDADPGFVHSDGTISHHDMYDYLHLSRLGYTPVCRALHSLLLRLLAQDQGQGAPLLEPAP
LYPLA2 inh – counter-screen for PME1 inhibitors: inhibitors of human LYPLA2; inhibition, % at 5.9 µM; hit rate 0.38% among 320,000; AID 2177; recombinant LYPLA2, FP-Rh probe fluorescence polarization;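 active = inhibition above the screen-wide mean plus 3 SD, limit set per campaign, cut at about 26% in these data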
Target sequence (O95372 whole entry, looked up): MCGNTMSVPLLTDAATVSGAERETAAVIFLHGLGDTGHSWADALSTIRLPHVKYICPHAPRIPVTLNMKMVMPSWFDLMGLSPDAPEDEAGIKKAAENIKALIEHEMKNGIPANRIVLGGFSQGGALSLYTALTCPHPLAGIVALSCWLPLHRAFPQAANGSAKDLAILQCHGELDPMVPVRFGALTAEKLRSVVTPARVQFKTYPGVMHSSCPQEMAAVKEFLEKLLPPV
PAFAH1B2 FP inh – PAFAH1B2 (human) inhibition | P68402 | recombinant PAFAH1B2, FP-rhodamine activity probe, fluorescence polarization | AID 492953 | inhibition, % at 3.39 µM | hit rate 1.2% among 340,000;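 active = inhibition above the mean of all tested compounds plus 3 SD, cut at about 24% in these data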
Each line names hits and unclear results; the compound was inactive in the other large screens.

O=c1c2ccccc2nc(/C=C/c2ccc(O)c(O)c2)n1-c1ccccc1	pPAFAH FP inh 30.5
CCN(CC)c1ccc(N=Cc2c(O)n(-c3ccc(OC)cc3)c(=O)[nH]c2=O)cc1	pPAFAH FP inh 25.4
COP(=O)(OC)C1(O)C(=O)Nc2ccc(Br)cc21 (stereo not given)	none
O=C(O)CCn1cc(C=C2C(=O)NC(=O)NC2=O)c(-c2ccc(Br)cc2)n1	PAFAH1B2 FP inh 33.2
COc1cccc2c1C(=O)c1c(O)c3c(c(O)c1C2=O)CC(O)(C(C)=NO)CC3OC1CC(N)C(O)C(C)O1 (stereo not given)	PAFAH2 inh 42.2, PAFAH1B3 inh 30.4, PAFAH1B2 FP inh 45.4 (no result: pPAFAH FP inh, LYPLA1 counter, LYPLA2 inh)
O=c1[nH]c(=S)n(-c2ccccc2F)c(O)c1C=Nc1ccc(N2CCOCC2)cc1	PAFAH2 inh 33.2, pPAFAH FP inh 29.2
COc1cc(CC2(CCc3ccncc3)C(=O)NC(=O)NC2=O)cc(OC)c1OC	none
O=C1NC(=O)C(=Cc2ccc(SC3CCCCC3)o2)C(=O)N1	PAFAH2 inh 44.9, PAFAH1B2 FP inh 88.0
C=CCn1c(O)c(C(CC)=Nc2ccc(N(C)C)cc2)c(=O)[nH]c1=O	pPAFAH FP inh 34.2 (no result: PAFAH2 inh, PAFAH1B3 inh, PAFAH1B2 FP inh)
O=C1NC(=O)N(CCNc2ncc(C(F)(F)F)cc2Cl)C(=O)C1Cc1ccc(Cl)cc1 (stereo not given)	PAFAH1B2 FP inh 29.2
CCn1cc(/C=c2/sc3n(c2=O)C2c4ccccc4OC(C)(N=3)C2C(=O)OC)c(C)n1 (stereo not given)	none
CC[C@H]1C2C[C@H]3[C@@H]4N(C)c5ccccc5C45C[C@H](C2[C@H]5O)N3[C@@H]1O (stereo not given in full)	none
C=Cn1c(P(=S)(N2CCOCC2)N2CCOCC2)cc2c1CCCC2	none
CCC(=O)N1CC(=O)Nc2ccc(Br)cc2C1c1ccccc1 (stereo not given)	none
O=C(O)c1c[nH]c2ccc(S(=O)(=O)N(CCCl)CCCl)cc12	PAFAH1B2 FP inh 37.3
COC(=O)C1=C(c2cccc(OCc3ccccc3)c2)C[C@@H]2CC[C@H]1N2C(=O)NCCCc1ccccc1	pPAFAH FP inh 30.5
CCC(=NCC1CCCO1)c1c(O)[nH]c(=O)[nH]c1=O (stereo not given)	none
CCN(CC)C(=O)c1ccc2c(c1)C1C=CCC1C(C(=O)O)N2 (stereo not given)	PAFAH2 inh 40.4, PAFAH1B3 inh 39.5 (no result: pPAFAH FP inh, LYPLA1 counter, LYPLA2 inh)
CNC(=S)N(C)CCc1cc2c(c(OC)c1/C=C1/C(=O)NC(=O)N(C)C1=O)OCO2	none
NS(=O)(=O)c1ccc(-c2ccc(C=C3C(=O)NC(=O)NC3=O)o2)cc1	none
C=CCOC(=O)C1=C(C)OC(N)=C(C#N)[C@@]12C(=O)N(CC(N)=O)c1ccccc12	none
Oc1ccc2c3c1OC1C(O)CC[C@@]4(O)[C@@H](C2)N(CC2CCC2)CC[C@]314 (stereo not given in full)	none (no result: PAFAH2 inh, PAFAH1B3 inh, PAFAH1B2 FP inh)
CN1CCc2cc3c(c4c2C1Cc1ccccc1-4)OCO3 (stereo not given)	pPAFAH FP inh 28.8
COc1ccc(C2SCC(=O)Nc3c2c(=O)[nH]n3C2CCCCC2)cc1 (stereo not given)	none
O=P(Oc1ccccc1)(Oc1ccccc1)C(Nc1ccccc1)c1ccccc1 (stereo not given)	none
Cc1occc1C(=O)N1CCC2(CC1)OCCO2	none
CNC(=O)Oc1ccc(C(=O)N2c3ccccc3NC(=O)C2C)cc1 (stereo not given)	PAFAH1B2 FP inh 47.5
C=C[C@@H]1C[C@@]1(C)[C@@H](NP(=O)(c1ccccc1)c1ccccc1)c1ccccc1	PAFAH1B2 FP inh 41.2
O=C1NC(=O)N(Cc2ccco2)C(=O)/C1=C/c1cccn1CCOc1ccccc1Cl	pPAFAH FP inh 26.1
Cn1cccc1/C=C1\C(=O)NC(=O)N(Cc2ccccc2)C1=O	none
Cc1cc(OCC(=O)NC(Cc2ccc(Cl)cc2)C(=O)O)c2c3c(c(=O)oc2c1)CCCC3 (stereo not given)	PAFAH1B2 FP inh 29.9
CN1/C(=C\C=C2C(=O)NC(=S)NC2=O)C(C)(C)c2ccccc21	PAFAH2 inh 37.9, PAFAH1B2 FP inh 68.2 (no result: pPAFAH FP inh, LYPLA1 counter, LYPLA2 inh)
O=C(/C=C/c1ccccc1)NC(=S)N1C[C@H]2C[C@H](C1)c1cccc(=O)n1C2	none
COCCCN=Cc1c(O)[nH]c(=S)[nH]c1=O	none
CCN(CC)c1ccc(N=Cc2c(O)n(-c3ccc(Cl)cc3)c(=O)[nH]c2=O)cc1	none
CCn1cc(C(=O)N2CCCCC2)c2ccccc21	none
COc1ccc(CN2C(=O)NC(=O)/C(=C/c3ccoc3)C2=O)cc1	none
CCC(=O)c1ccc(OCC(=O)N2CCN(CC(=O)Nc3ccccc3C(F)(F)F)CC2)cc1	none (no result: LYPLA1 counter, LYPLA2 inh)
CCN1CC2([N+](=O)[O-])CC=C(Cl)C([N+](=O)[O-])(C1)C2 (stereo not given)	none
CCCCS(=O)(=O)N1CCN(C(=N)N[N+](=O)[O-])CC1	none (no result: PAFAH2 inh, PAFAH1B3 inh, PAFAH1B2 FP inh)
O=C1NC(=S)SC1=Cc1ccc(N(CCCl)CCCl)cc1	PAFAH1B2 FP inh 28.3 (no result: pPAFAH FP inh, LYPLA1 counter, LYPLA2 inh)
O=S(=O)(c1ccc(Cl)cc1)c1ccc(Cl)cc1	PAFAH1B2 FP inh 66.1
CCc1ccc(N2C(=O)NC(=O)/C(=C\C=C\c3ccco3)C2=O)cc1	none
CCc1cc2c(s1)NC(=O)CN=C2c1cccs1	pPAFAH FP inh 32.6
O=C(COC(=O)Cc1ccccc1)NNC(=O)c1ccc([N+](=O)[O-])cc1	pPAFAH FP inh 27.7
CN1CCc2cc(O)cc3c2[C@H]1Cc1ccc(O)c(O)c1-3	none
CCCCn1c(NC(=O)c2ccc(Br)o2)c(C(=O)OCC)c2nc3ccccc3nc21	PAFAH2 inh 41.0, LYPLA1 counter 81.0, PAFAH1B3 inh 76.8, LYPLA2 inh 88.9, PAFAH1B2 FP inh 37.9
Cn1cccc1/C=C1/C(=O)NC(=O)N(Cc2ccc(F)cc2)C1=O	PAFAH1B2 FP inh 28.8
CCC(C)c1ccc(N2C(=O)NC(=O)/C(=C/c3cccn3CCOc3ccc(C)cc3)C2=O)cc1 (stereo not given)	pPAFAH FP inh 27.8
CN1C(=O)N(C)C(=O)C(CCc2ccccn2)(CCc2ccccn2)C1=O	none
O=P(O)(Oc1ccccc1)OC(c1ccccc1)C(F)(F)C(F)(F)F (stereo not given)	PAFAH1B2 FP inh 76.7
O=[N+]([O-])c1ccc(CNCCc2ccccc2)cc1	none
O=S(=O)(NC1CCCCCCC1)OCC(Cl)(Cl)Cl	pPAFAH FP inh 28.5, PAFAH1B2 FP inh 48.3
CC(C)(C)c1ccc(S(=O)(=O)N2CC3CC(C2)c2cccc(=O)n2C3)cc1 (stereo not given)	PAFAH1B2 FP inh 25.9
O=C1CN=C(c2ccccc2)c2ccccc2N1	none
O=c1[nH]c(=S)n(Cc2ccc(F)cc2)c(O)c1C=NCc1ccc2c(c1)OCO2	none
CCCCN1C(=O)/C(=C\c2ccco2)C(=O)N(CCc2ccccc2)C1=O	pPAFAH FP inh 29.2
O=S(=O)(NC1CCCC1)OCC(Cl)(Cl)Cl	none
